In PubChem BioAssay AID588354 (The Scripps Research Institute Molecular Screening Center, 2011):
Screen size: about 360,000 compounds; about 430 (0.12%) were called active.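 How the source made its calls: active means inhibition above the campaign mean plus 3 SD, with each screening campaign given its own cutoff (cut at about 60% in these data); inactive means the rest.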 Shown is part of a subset that was picked to be rich in actives.

Molecular target: Nuclear receptor coactivator 1 (Homo sapiens) (UniProt Q15788)
Assay: NCOA1 GAL4-fusion reporter inhibition – cell-based, luminescence, primary screen (AID 588354);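 further: 0% = DMSO treated cells and 100% = gossypol at 36 µM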
Conditions: HEK293 GAL4-SRC1 luciferase reporter, at 3.6 µM, stronger effect = higher value

Nuclear receptor coactivator 1 (Homo sapiens), sequence (Q15788 whole entry, looked up, the tested form may be a part): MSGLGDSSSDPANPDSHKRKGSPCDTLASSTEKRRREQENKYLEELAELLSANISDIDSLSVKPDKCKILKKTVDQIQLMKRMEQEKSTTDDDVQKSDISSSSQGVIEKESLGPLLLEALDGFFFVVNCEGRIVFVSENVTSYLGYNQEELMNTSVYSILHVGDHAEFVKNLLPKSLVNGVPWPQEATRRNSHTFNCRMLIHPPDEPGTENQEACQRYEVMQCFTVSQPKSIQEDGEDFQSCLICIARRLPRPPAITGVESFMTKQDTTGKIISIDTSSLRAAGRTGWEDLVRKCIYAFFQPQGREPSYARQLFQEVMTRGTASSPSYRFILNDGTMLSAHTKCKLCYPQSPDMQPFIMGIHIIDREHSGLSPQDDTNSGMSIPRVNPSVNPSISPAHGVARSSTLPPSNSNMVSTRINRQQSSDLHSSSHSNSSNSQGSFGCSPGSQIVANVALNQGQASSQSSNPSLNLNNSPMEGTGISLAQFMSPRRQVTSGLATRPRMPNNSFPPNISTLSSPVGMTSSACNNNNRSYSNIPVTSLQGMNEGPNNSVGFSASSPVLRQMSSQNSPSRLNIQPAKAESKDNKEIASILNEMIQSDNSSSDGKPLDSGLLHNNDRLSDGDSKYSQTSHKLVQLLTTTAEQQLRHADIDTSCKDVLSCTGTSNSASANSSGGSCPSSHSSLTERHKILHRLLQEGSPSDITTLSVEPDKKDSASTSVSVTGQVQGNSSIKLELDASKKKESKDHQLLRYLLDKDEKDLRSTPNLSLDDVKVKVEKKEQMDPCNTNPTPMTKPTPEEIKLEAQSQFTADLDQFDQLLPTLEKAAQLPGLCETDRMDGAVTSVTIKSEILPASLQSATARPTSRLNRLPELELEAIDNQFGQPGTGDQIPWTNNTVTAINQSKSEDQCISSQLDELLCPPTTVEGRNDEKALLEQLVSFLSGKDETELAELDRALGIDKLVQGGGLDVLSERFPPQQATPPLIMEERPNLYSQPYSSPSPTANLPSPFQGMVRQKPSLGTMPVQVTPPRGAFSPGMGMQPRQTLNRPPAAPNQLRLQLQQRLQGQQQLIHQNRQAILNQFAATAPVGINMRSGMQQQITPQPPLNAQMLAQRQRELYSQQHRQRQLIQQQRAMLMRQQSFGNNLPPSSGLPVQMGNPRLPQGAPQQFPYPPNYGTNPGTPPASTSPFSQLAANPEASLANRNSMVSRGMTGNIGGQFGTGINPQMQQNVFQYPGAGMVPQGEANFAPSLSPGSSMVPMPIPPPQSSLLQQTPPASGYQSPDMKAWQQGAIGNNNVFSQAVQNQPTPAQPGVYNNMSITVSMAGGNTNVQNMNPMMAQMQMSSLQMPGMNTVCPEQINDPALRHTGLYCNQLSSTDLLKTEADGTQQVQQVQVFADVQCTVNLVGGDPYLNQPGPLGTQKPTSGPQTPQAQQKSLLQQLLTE

SMILES	inhibition
O=C(NCc1ccccc1Cl)C1CCCN1S(=O)(=O)c1ccc(F)cc1 (stereo not drawn)	-10.6% (inactive)
CCn1c(SCC(=O)N2CCCC2=O)nc2ccccc21	16.1% (inactive)
CCSc1sc(CC)cc1C=O	-14.9% (inactive)
CCOc1ccccc1-n1c(SCC(=O)NCc2ccco2)nnc1-c1ccncc1	5.79% (inactive)
Cc1ccc(NC(=O)CN2CCC3(O)CCCCC3C2c2ccc3c(c2)OCO3)c(C)c1 (stereo not drawn)	5.71% (inactive)
CCOc1cc(CNCc2ccccn2)ccc1OCC(=O)NC(C)(C)C	10.8% (inactive)
COCC1CCCN(Cc2nc(-c3ccc4c(c3)OCO4)no2)C1 (stereo not drawn)	-70.5% (inactive)
CCOC(=O)N1CCC(O)(c2cc(C)c(C)cc2C)CC1	-15.8% (inactive)
CCN(CC)C(=O)C1=C(C)N(Cc2ccccc2)C(=O)C(CC(=O)NC(c2ccccc2)c2ccccc2)C1 (stereo not drawn)	-24.8% (inactive)
O=C(CC1Nc2ccccc2NC1=O)Nc1ccccc1 (stereo not drawn)	-51.2% (inactive)
COc1ccc(CNC(=O)COC(=O)c2sccc2C)cc1OC	2.6% (inactive)
COc1ccc(C2=Nn3c(nnc3-c3ccccc3OC)SC2)cc1OC1CCCC1	-15.9% (inactive)
O=C(c1ccc(F)c(S(=O)(=O)N2CCOCC2)c1)N(CCc1ccccc1)Cc1ccccc1	-1.71% (inactive)
CC(CCn1cccn1)NC(=O)CCc1nnc(CCc2ccccc2)o1 (stereo not drawn)	11.7% (inactive)
CCn1nc(C)c(CNC(=O)C2CCC(=O)N(Cc3cccc(F)c3)C2)c1C (stereo not drawn)	-37.5% (inactive)
CC1=C(C(=O)N(C)C)C(c2ccccc2OC(F)F)NC(=O)N1 (stereo not drawn)	4.69% (inactive)
CC1=CC(C)(C)Nc2ccc(OC(=O)CN3C(=O)C4CCCCC4C3=O)cc21 (stereo not drawn)	-14.7% (inactive)
Cc1nc(-c2ccccc2)sc1-c1nc(-c2ccccc2)ncc1S(=O)(=O)c1ccccc1	7.02% (inactive)
O=C(CCn1c(=S)[nH]c2cc3c(cc2c1=O)OCO3)NCc1ccc(Cl)cc1	10% (inactive)

SMILES	inhibition
Cn1c(-c2ccc(C(F)(F)F)cc2)cc2onc(-c3ccccc3)c2c1=O	-53.3% (inactive)
CCC(C)NC(=O)c1cc(Cl)ccc1OC (stereo not drawn)	3% (inactive)
O=c1ccc2c(-c3ccccc3S(=O)(=O)O)c3ccc(O)c(O)c3oc-2c1O	13.4% (inactive)
COCCn1nnnc1CN1CCC(NC(=O)Nc2cccc(OC)c2)CC1	0.56% (inactive)
COc1ccc(Nc2ncnc3ccc(Br)cc23)c(OC)c1	81.9% (active)
COCCn1c(N)c(NCc2ccccc2)c(=O)[nH]c1=O	-11.5% (inactive)
CCOC(=O)CC1COCCN1C(=O)c1cc(COc2ccc(F)c(F)c2)on1 (stereo not drawn)	-5.67% (inactive)
CCOC1=C2CN(S(=O)(=O)c3ccc(C)cc3)[C@H](c3cccs3)C[C@H]2[C@H]2C(=O)N(c3ccccc3)C(=O)[C@H]2C1	0.21% (inactive)
CC1CCCC(C)N1/N=C/c1ccccc1OC(F)F (stereo not drawn)	-2.18% (inactive)
O=C(NCCc1ccccc1)Oc1ccc(Cl)cc1	-56.8% (inactive)
O=C(N/N=C/c1ccccc1O)/C(=C/c1ccccc1)CCO	30.9% (inactive)
O=S(=O)(NCc1ccc2c(c1)OCO2)c1cccc2nsnc12	-3.02% (inactive)
CC1(C(=O)O)CCC(C(=O)Nc2ccc(Cl)c(Cl)c2)C1(C)C (stereo not drawn)	1.51% (inactive)
CC1(C)CC(N2CCN(C(c3ccccc3)c3ccccc3)CC2)=CC(=[N+]2CCCCC2)C1	77% (active)
COc1ccc(S(=O)(=O)N2CCN(C(=O)N(C)C)C2C)cc1 (stereo not drawn)	-47.2% (inactive)
Cc1cc(C)n2nc(C(=O)N(C)C(c3ccccc3)c3ccccc3)nc2n1	-3.03% (inactive)
CC(C)CCNC(=O)C(C)N(C(=O)Cn1nnc(-c2ccc(F)cc2)n1)C1CCCC1 (stereo not drawn)	5.49% (inactive)
CCOc1ccccc1NS(=O)(=O)c1c[nH]c(C(=O)OC)c1	-15% (inactive)
Cc1ccc(S(=O)(=O)N2CCN=C2SCc2c(F)cccc2Cl)cc1	-14.6% (inactive)
